High-throughput results (PubChem BioAssay)
This is a sample that favours compounds with a hit; in the whole collection about 12% have one here.
NS1 function inh: qHTS Assay for Inhibitors of Influenza NS1 Protein Function; Potency, µM (doses to about 46.1 µM), for inactives: at the top dose activity, positive = more growth; 270,000 compounds, 0.4% hits; AID 2326, 2010; calls by dose curve; also: actives are rising curves; nearly all actives have a fitted effect of over 50% in size
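Recovery from NS1-induced slow growth read by OD600 in budding yeast switched to galactose assay medium (pH 6.0, -URA) at 1:100 dilution. Compound 23 nl per well; the matching strain lacking NS1 serves as control.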
Pf growth 48h: Primary qHTS for delayed death inhibitors of the malarial parasite plastid, 48 hour incubation; P. falciparum luciferase growth in erythrocytes, 48 h; Potency, µM (doses to about 28.7 µM), for the others: at the highest dose activity change, negative = inhibition, most hits filed as inhibitors; 310,000 compounds, 5.9% hits; AID 504832, 2011; also: % is scaled to controls: 0 for no effect and ±100 for the full control effect
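First compound was added to culture medium, then infected red cells at 0.1% parasitemia and 2% hematocrit (final). After incubation at 37 C under 5% CO2, luciferase detection reagent was dispensed and light output recorded.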
AMA1-RON2 inh: qHTS for Inhibitors of AMA1-RON; Towards Development of Antimalarial Drug Lead: Primary Screen. Plasmodium falciparum AMA1 (3D7) - RON2 peptide interaction. AlphaScreen AMA1-biotinylated RON2 peptide binding. Potency, µM (doses to about 58.2 µM), inactives show at the highest dose activity change, negative = inhibition, most hits filed as inhibitors. 360,000 compounds, 0.2% hits. AID 720542, 2013;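 also: 0% = vehicle wells and -100% = peptide control; nearly all actives have a fitted effect of over 45% in size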
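AMA1 (3D7) with his tag at 25 nM final met compounds first, then biotinylated RON2 peptide at 25 nM; detection used donor plus acceptor beads, 10 µg/mL apiece, read by AlphaScreen after 30 min at room temperature.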
Pf growth 96h: Primary qHTS for delayed death inhibitors of the malarial parasite plastid, 96 hour incubation. Potency, µM (highest dose often 28.7 µM), for the others: at the highest dose activity change, negative = inhibition, usual class: inhibitors. 320,000 compounds, 6.9% hits. P. falciparum luciferase reporter growth, 96 h. AID 504834, 2011; also: % is scaled to controls: 0 for no effect and ±100 for the full control effect
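Delayed-death screen, second-generation endpoint: infected erythrocytes, 2% hematocrit, 0.05% parasitemia final; 96 hours at 37 C, 5% CO2; luciferase detection reagent; luminescence decrease equals reduced growth.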
SARS PLP yeast: qHTS of Yeast-based Assay for SARS-CoV PLP; S. cerevisiae expressing SARS-CoV PLpro, growth rescue; Potency, µM (top dose mostly 32.9 µM), for the others: at the top dose activity, positive = growth rescue, usual class: activators; 330,000 compounds, 0.19% hits; AID 485353, 2010; calls by dose curve; also: 0% is about no effect; nearly all actives have a fitted effect of over 55% in size
HCV inhibitor: qHTS Assay for Inhibitors of Hepatitis C Virus (HCV); Huh7.5.1 HCVcc-Cre infection, luciferase reporter, 44 h; Potency, µM (doses to about 41.8 µM), without a hit: at the highest dose activity change, negative = inhibition, most hits filed as inhibitors; 340,000 compounds, 3.4% hits; AID 651820, 2012; also: % is scaled to controls: 0 for no effect and ±100 for the full control effect
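Whole-lifecycle infectious HCVcc-Cre system; cells 1,000/well, compound then virus (~0.5 moi) added 4 h after plating, 44 h culture. Luciferase read 15 sec following 15 min substrate incubation, room temp.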
The depositor's hits bear a star; ? = inconclusive; nt = no result shown; [ ] = remark or other dose. Unless noted, calls follow the shape of the dose curve; as a rule, active = well fitted curve in the direction sought with a large enough effect; inconclusive = small, poorly fitted or top-dose-only effect, or another doubt; inactive = no such curve, though single readings can be large; an effect the other way counts as inactive or inconclusive. Potency is read from the fitted curve at half-maximal effect.

SMILES | NS1 function inh | Pf growth 48h | AMA1-RON2 inh | Pf growth 96h | SARS PLP yeast | HCV inhibitor
COc1cc(/C=C(\C#N)c2nc3ccccc3[nH]2)c([N+](=O)[O-])cc1OCc1ccccc1 | 20% | 2.6µM* | -23% | 13% | -7% | 7.1µM*
O=C(CSc1nccn(-c2ccc(Br)cc2)c1=O)NCc1ccccc1 | nt | 13µM* | -7% | ? | 2% | 6%
Nc1ccccc1C(=O)C[C@H](N)C(=O)O | nt | nt | 34% | nt | nt | 5%
N#Cc1ccc(NC(=O)COC(=O)c2cccnc2Cl)cc1 | nt | nt | 1%[11.6 µM] | nt | 5% | 23%
Cc1cc2cc(CN(Cc3nnnn3C3CCCCC3)CC3CCCO3)c(=O)[nH]c2cc1C (configuration not stated) | -13% | 8.3µM* | -7% | -11% | 3% | -2%
CC(C)CNC(=O)COc1ccc(Sc2ccc(OCC(=O)NCC(C)C)cc2)cc1 | 5% | ? | 13% | ? | -15% | ?
Cc1cc(C)cc(Oc2ccccc2CO)c1 | -4% | -6% | nt | 10% | 0% | nt
CCc1cc2c(SCC(=O)Nc3ccc(NC(C)=O)cc3)ncnc2s1 | nt | ? | 4% | ? | -3% | ?
O=C(NCc1ccccc1)C1CC(=O)N(C2CCCCC2)C1 (configuration not stated) | 7% | 1% | -8% | -24% | nt | -1%
COc1ccc(-c2nnc(SC(C)C(=O)Nc3ccc4c(c3)OCCO4)o2)cc1 (configuration not stated) | -2% | 63% | 37% | 12µM* | -3% | -17%
CCOP(=O)(OCC)C(C)(C)NC(=O)Nc1ccc(Cl)c(Cl)c1 | 2% | -3% | 7% | -1% | 0% | -1%
Cc1ccc(N=C2NC(=O)c3cc([N+](=O)[O-])ccc32)cc1 | 6% | -5% | -6% | 4.1µM* | -13% | 2%
COc1cc(C(C)=O)ccc1OCC(=O)Nc1ccc(C)c(S(=O)(=O)N2CCCCCC2)c1 | nt | ? | -1% | ? | 4% | 4µM*
Cc1cccc(/C(N)=N/OC(=O)N2c3ccccc3Sc3ccccc32)c1 | -155% | ? | -23% | 6.6µM* | -36% | -16%
CCN(CC)CCNc1nc2c(c(=O)[nH]c(=O)n2C)n1CC(O)COc1ccc(Cl)cc1Cl (configuration not stated) | 3% | ? | 1% | 12µM* | -3% | 17%
O=C(CC1(O)C(=O)Nc2cc(Cl)cc(Cl)c21)c1ccccc1O (configuration not stated) | -37% | -1% | 1% | 19% | 6% | 25µM*
Cc1onc(-c2c(F)cccc2Cl)c1C(=O)Nc1ccccc1N1CCOCC1 | 2% | 1.9µM* | -12% | 2.6µM* | -1% | -15%
O=S(=O)(Nc1ncccn1)c1ccc(-n2cnnn2)cc1 | -3% | -1% | 6% | 18% | 0% | 5%
O=C(NNC(=O)c1cc(-c2ccncc2)nc2ccccc12)Nc1ccc(F)cc1 | 8% | ? | 90% | 45% | 8% | -8%
Cc1n[nH]c(C)c1CCC(=O)N/N=C/c1cccs1 | 1% | -6% | 18% | 66% | 1% | 5%
O=C(O)CNC(=O)c1ccccc1O | 8% | nt | nt | nt | nt | nt
CC(/C=C1\SC(=S)N(NC(=O)c2ccc(C)cc2)C1=O)=C\c1ccccc1 | 8% | 20% | -8% | 8% | -4% | ?
COc1ccc(-n2nc3c(N4CCC(C(=O)NCC(C)c5ccccc5)CC4)nnc(C)c3c2C)cc1 (configuration not stated) | 5% | ? | -6% | -15% | 3% | 11µM*
